From PubChem BioAssay
KCNQ2 pot: KCNQ2 (rat) channel potentiation. hit rate 0.54% among 310,000. O88943. CHO-K1 KCNQ2, FluxOR thallium flux fluorescence; stronger effect = higher value. AID 2239. B-score at 10 µM;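 active = fluorescence ratio B-score at least 3 SD of library B-scores, with initial fluorescence B-score within 3 of them, cut at about 5.3 in these data; same plate scores as AID 2156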;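 note: B-score of peak minus minimum over baseline fluorescence ratio after K+ and Tl+ stimulus; positive B-score means potentiation of KCNQ2 with more thallium influx and brighter signal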
KCNQ2 block: inhibitors of rat KCNQ2 potassium channel; CHO-K1 KCNQ2, FluxOR thallium flux, 20 min; stronger effect = lower value; B-score at 10 µM; hit rate 1.1% among 310,000; AID 2156;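 active = fluorescence ratio B-score at most minus 3 library SDs, with starting brightness B-score within 2 library SDs, cut at about -5.5 in these data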
KCNQ2 block conf: rat KCNQ2 channel inhibition, confirmatory screen | activity change, negative = inhibition, % at 10 µM | AID 493025 | KCNQ2-expressing cells, thallium flux; stronger effect = lower value | hit rate 57% among 1,000 | shares compounds with KCNQ2 block;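 note: 0% = vehicle wells and values are ratio percent relative to vehicle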
KCNQ1 spec: selectivity of KCNQ2 inhibitors against human KCNQ1; shares compounds with KCNQ2 block; hit rate 15% among 1,000; activity change, negative = inhibition, % at 10 µM; KCNQ1-expressing cells, FluxOR thallium flux fluorescence; stronger effect = lower value;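 active = activity change at least 3 SD of negative controls below their mean in both duplicate wells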;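 note: CHO cells stably transfected with KCNQ1 and depolarized by potassium stimulus; peak minus minimum fluorescence over baseline after thallium addition; 0% = vehicle negative control and -100% = blank without thallium stimulus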
Target sequence (P51787 whole entry, looked up): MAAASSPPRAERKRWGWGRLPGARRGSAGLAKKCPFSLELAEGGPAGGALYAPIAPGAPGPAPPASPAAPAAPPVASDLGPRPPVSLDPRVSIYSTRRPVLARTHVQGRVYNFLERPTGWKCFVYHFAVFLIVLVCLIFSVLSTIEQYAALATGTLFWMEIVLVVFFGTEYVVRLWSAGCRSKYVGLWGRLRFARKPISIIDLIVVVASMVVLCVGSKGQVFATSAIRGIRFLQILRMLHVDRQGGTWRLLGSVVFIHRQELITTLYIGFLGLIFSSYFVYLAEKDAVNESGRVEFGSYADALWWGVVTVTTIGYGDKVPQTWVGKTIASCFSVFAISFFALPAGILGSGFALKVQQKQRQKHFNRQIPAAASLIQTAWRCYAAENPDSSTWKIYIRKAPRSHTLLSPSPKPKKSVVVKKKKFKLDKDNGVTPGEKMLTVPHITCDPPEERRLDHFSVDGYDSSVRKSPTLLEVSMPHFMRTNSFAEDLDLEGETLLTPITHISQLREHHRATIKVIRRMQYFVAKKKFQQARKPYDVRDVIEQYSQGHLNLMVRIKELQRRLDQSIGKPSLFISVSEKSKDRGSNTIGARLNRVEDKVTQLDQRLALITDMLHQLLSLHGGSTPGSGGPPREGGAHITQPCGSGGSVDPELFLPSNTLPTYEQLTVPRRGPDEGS
CHO Tl ctr: KCNQ2 inhibitor counter-screen hit in parental CHO cells; hit rate 14% among 1,000; shares compounds with KCNQ2 block; activity change, % at 10 µM; AID 493029; thallium flux counter-screen; stronger effect = lower value;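 note: 0% = vehicle negative controls with stimulus buffer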
KCNQ2 patch conf: blocks rat KCNQ2 current in automated patch clamp; KCNQ2-expressing cells; hit rate 49% among 550; calls only at 10 µM; shares compounds with KCNQ2 block
* marks the source's active call; other numbers are inactive results; i = inactive; x = no result shown; + = active, no number. A selection: hits, their analogues and other compounds. The true share with any hit is near 1.6%. Unless noted, the rule behind the calls is not given here.

SMILES	KCNQ2 pot	KCNQ2 block	KCNQ2 block conf	KCNQ1 spec	CHO Tl ctr	others
Cc1ccc(S(=O)(=O)N2CCOCC2)cc1C(=O)OCCOc1cccc(Cl)c1	x	i	x	x	x
Cc1ccc(Cl)cc1N1CCN(S(=O)(=O)c2ccc3c(c2)NC(=O)C(C)C(=O)N3)CC1 (stereo not drawn)	x	i	x	x	x
Cc1nn(C)c(C(=O)NNC(=S)Nc2ccc(F)cc2)c1[N+](=O)[O-]	x	i	x	x	x
COc1ccc(N2Cc3ccccc3/C2=N\C(=O)Nc2ccccc2)cc1	-7.1	-7.1*	-28%*	i	i	KCNQ2 patch conf=+
CSc1ncccc1C(=O)NC1CC(C)(C)Cc2c1cnn2-c1ccccc1C (stereo not drawn)	x	i	x	x	x
Cc1ccc(C(C)C)c(OCCNC(=S)Nc2cccc3ccccc23)c1	-6.7	-6.7*	i	i	i
CC(Nc1ncnc2sccc12)c1ccccc1 (stereo not drawn)	x	i	x	x	x
c1ccc(Cn2nnnc2C(c2ccccc2)N2CCN(c3nc4ccccc4s3)CC2)cc1 (stereo not drawn)	-7.9	-7.9*	-37%*	i	i	KCNQ2 patch conf=i
CC(C)Cc1nnc(NC(=O)CCC(=O)NCCc2ccc(Cl)cc2)s1	0.66	i	x	x	x
O=C(/C=C/c1ccc(F)cc1)Nc1cc(S(=O)(=O)N2CCOCC2)ccc1N1CCCC1	x	i	x	x	x
CCc1nc(SCC(=O)Nc2cc(C)ccc2OC)c2c(C)c(C)sc2n1	-6.8	-6.8*	i	i	i
O=C(CSC1=NCCN1)NC(c1ccccc1)c1ccccc1	-9.7	-9.7*	i	i	i
CCCCCCCCCCCCCCCC(O)C(N)CO (stereo not drawn)	-10	-10*	i	i	i
O=C(COc1ccccc1-c1ccccc1)NCc1ccco1	-8.5	-8.5*	i	i	i
COc1ccc(CNC(=O)C(C)OC(=O)CCN2C(=O)C3CC=CCC3C2=O)cc1 (stereo not drawn)	1.1	i	x	x	x
CSc1nc(Cl)c(Cc2ccc(OC(C)C)cc2)c(N2CCOCC2)n1	-11	-11*	i	i	i
C=CCNCCOc1c(C)cc(C)cc1Cl	1.7	i	x	x	x
Nc1ccc(C(=O)N/N=C2\CCCc3c2[nH]c2ccccc32)cc1	0.77	i	x	x	x
Cn1nc(C(F)(F)F)c(/C=N/OC(=O)c2ccccc2)c1Cl	x	i	x	x	x
CC(C)(C)c1csc(N/N=C/c2ccc(O)cc2)n1	0.16	i	x	x	x
Cc1cc(C)c(C(=O)CSc2nnc(C)c(=O)[nH]2)cc1C	0.54	i	x	x	x
C=CCNc1nc(N)c([N+](=O)[O-])c(NCCO)n1	x	i	x	x	x
COc1ccc(S(=O)(=O)NC2CCCC2)cc1C(N)=O	0.95	i	x	x	x
COc1cc2c(cc1OC)C(c1ccc(Br)cc1)NC(=O)C2 (stereo not drawn)	0.05	i	x	x	x
CCc1nc(SCC(=O)N2CCOCC2)c2c(=O)n(C)c(=O)n(C)c2n1	2	i	x	x	x
SMILES	KCNQ2 pot	KCNQ2 block	KCNQ2 block conf	KCNQ1 spec	CHO Tl ctr	others
COc1ccc(/C(C)=N/NC(=S)NCCc2ccccc2)c(O)c1	0.12	i	x	x	x
Cc1ccc(-c2cc(C(=O)Nc3cccnc3)c3ccccc3n2)o1	-8.1	-8.1*	i	i	i
CC(=O)N[C@@H](Cc1c[nH]c2ccccc12)C(=O)NC1CC1	x	i	x	x	x
O=C(Nc1cc(S(=O)(=O)N2CCOCC2)ccc1N1CCCC1)c1cccnc1Cl	x	i	x	x	x
CCNCCC(CCC(C)C)c1ccc2c(c1)OCO2 (stereo not drawn)	0.75	i	x	x	x
O=C(OCc1ccccc1)/C(=C/c1cccc(Br)c1)NC(=O)c1ccco1	-9.6	-9.6*	-25%*	i	i	KCNQ2 patch conf=+
COc1ccc(N2CCN(c3ccc4nnc(CCC(=O)Nc5ccc(C)cc5)n4n3)CC2)cc1	1.1	i	x	x	x
Cc1ccc(OCc2nc(C#N)c(N3CCN(Cc4ccccc4)CC3)o2)cc1	-7.8	-7.8*	i	i	i
Cc1ccc(C(=O)N(C)CC(=O)Nc2cccc(C)c2C)o1	2.1	i	x	x	x
CCCCCCCCCOC(=O)C(CC(=O)O)N1CCOCC1 (stereo not drawn)	x	i	x	x	x
C=CCn1c(=O)c(C(=O)Nc2ccc(C)cc2)c(O)c2ccccc21	x	i	x	x	x
Cc1cc(-n2c(C)cc(C(=O)CSc3ccc4c(c3)OCCO4)c2C)no1	-6.9	-6.9*	-14%*	i	i	KCNQ2 patch conf=+
C/C(=C\C(=O)c1ccccc1)Nc1ccc(Cl)c(Br)c1	0.64	i	x	x	x
Cn1cnnc1SCCC(=O)Nc1ccc(Cl)cc1	0.87	i	x	x	x
CCOc1ccc(OCC(O)CN2CCc3ccccc3C2)cc1 (stereo not drawn)	x	i	x	x	x
Cc1ccc(OCC(O)Cn2nc(C)cc2C)cc1 (stereo not drawn)	x	i	x	x	x
CCOC(=O)N1CCN(CCC(=O)c2ccc(OC)cc2)CC1	x	i	x	x	x
Cc1ccc(C)c(NC(=S)N2CCC(NC(=O)c3ccc(F)cc3)CC2)c1	0.02	i	x	x	x
COc1ccc(S(=O)(=O)N2CCCC(C(=O)N3CCN(C)CC3)C2)cc1Cl (stereo not drawn)	x	i	x	x	x
COCCn1c(SC(C(=O)Nc2cc(C)ccc2OC)c2ccccc2)nnc1-c1ccc(Cl)cc1 (stereo not drawn)	-9.5	-9.5*	i	i	i
COC(=O)c1nc(-c2ccccc2)oc1N1CCOCC1	x	i	x	x	x
COc1ccccc1N1CCN(C2=Nc3cccc4cccc2c34)CC1	-9	-9*	-34%*	i	i	KCNQ2 patch conf=+
CC1Cn2c(nc3sc4c(c3c2=O)CC(C)(C)OC4)N1CCO (stereo not drawn)	0.01	i	x	x	x
CCn1c(COC(=O)CNC(=O)c2ccccc2)nc2cc(S(=O)(=O)N(C)C)ccc21	1.4	i	x	x	x
COc1cc(CC(=O)NC2CCCc3ccccc32)cc(OC)c1OC (stereo not drawn)	0.39	i	x	x	x
SMILES	KCNQ2 pot	KCNQ2 block	KCNQ2 block conf	KCNQ1 spec	CHO Tl ctr	others
CC(O)(C#CCN1CCCCC1)c1ccccc1 (stereo not drawn)	1.3	i	x	x	x
Cc1ccccc1CSc1nnc(-c2cccs2)n1Cc1ccco1	-9.9	-9.9*	i	i	i
CCCN(CCC)C(=O)Cc1coc2ccc3ccccc3c12	-7.3	-7.3*	i	i	i
O=C(Nc1ccc(Oc2ccc(NC(=O)c3ccco3)c(NC(=O)c3ccco3)c2)cc1)c1ccco1	0.23	i	x	x	x
CC(=O)NNC(=S)NC(=O)C(c1ccccc1)c1ccccc1	x	i	x	x	x
CCN(CCn1cccn1)C(=O)c1ccc(OC2CCN(C(=O)COC)CC2)cc1	x	i	x	x	x
O=C(COc1ccc(Cl)cc1)N(Cc1ccccc1)c1ccccn1	-9.1	-9.1*	i	i	i
CC(C)C[C@H](NC(=O)N1CCn2c1nc1ccccc12)C(=O)NCc1ccccc1	-6.7	-6.7*	i	i	i
COc1ccc(N2C3=C(CC4=C2CCCC4=O)C(=O)CCC3)cc1	x	i	x	x	x
